Publication PMC11062922 (Nature Chemical Biology, 2023)
Read-outs that look alike come from different tables or passages of the source.

Tests used:
Parameters in all cases: species or system human, MV4-11 + K-562 + COLO205 + SK-N-BE2 + OVCAR-8
AURKB = settings: read-out: apparent Kd, compound concentrations: 100 nM and 1000 nM (sheet 'Samples'), n = 1
EGFR = settings: read-out: apparent Kd, compound concentrations: 100 nM and 1000 nM (sheet 'Samples'), n = 1
EIF2AK1 = settings: read-out: apparent Kd; compound concentrations: 100 nM and 1000 nM (sheet 'Samples'), CATDS: 0.14381895647439999; n = 1
FLT3 = settings: read-out: apparent Kd; compound concentrations: 100 nM and 1000 nM (sheet 'Samples'), CATDS: 0.410073684021382; n = 1
LIMK1 = settings: read-out: apparent Kd; compound concentrations: 100 nM and 1000 nM (sheet 'Samples'), CATDS: 8.0890535197294403E-2; n = 1
LIMK2 = settings: read-out: apparent Kd; compound concentrations: 100 nM and 1000 nM (sheet 'Samples'), CATDS: 0.109376912936183; n = 1
NNT = settings: read-out: apparent Kd; compound concentrations: 100 nM and 1000 nM (sheet 'Samples'), CATDS: 8.6496378870903501E-2; n = 1
PDGFRB = settings: read-out: apparent Kd; compound concentrations: 100 nM and 1000 nM (sheet 'Samples'), CATDS: 9.2318331607570206E-2; n = 1
TESK2 = settings: read-out: apparent Kd; compound concentrations: 100 nM and 1000 nM (sheet 'Samples'), CATDS: 9.3788253526120594E-2; n = 1
BMP2K = settings: read-out: apparent Kd; compound concentrations:100 nM and 1000 nM (sheet 'Samples'); n = 1
MAP3K1 = settings: read-out: apparent Kd; compound concentrations:100 nM and 1000 nM (sheet 'Samples'); n = 1
MAP4K5 = settings: read-out: apparent Kd; compound concentrations:100 nM and 1000 nM (sheet 'Samples'); n = 1
NUAK2 = settings: read-out: apparent Kd; compound concentrations:100 nM and 1000 nM (sheet 'Samples'); n = 1
PLK1 = settings: read-out: apparent Kd; compound concentrations:100 nM and 1000 nM (sheet 'Samples'); n = 1
STK10 = settings: read-out: apparent Kd; compound concentrations:100 nM and 1000 nM (sheet 'Samples'); n = 1
PIK3CD = settings: read-out: apparent Kd; compound concentrations: 100 nM and 1000 nM (sheet 'Samples'), CATDS: 0.82128719253375804; n = 1
CDC42BPA = settings: read-out: apparent Kd; compound concentrations:100 nM and 1000 nM (sheet 'Samples'); n = 1
CDC42BPB = settings: read-out: apparent Kd; compound concentrations:100 nM and 1000 nM (sheet 'Samples'); n = 1
CDC42BPG = settings: read-out: apparent Kd; compound concentrations:100 nM and 1000 nM (sheet 'Samples'); n = 1
PKN1 = settings: read-out: apparent Kd; compound concentrations:100 nM and 1000 nM (sheet 'Samples'); n = 1
PKN2 = settings: read-out: apparent Kd; compound concentrations:100 nM and 1000 nM (sheet 'Samples'); n = 1
PRKACA = settings: read-out: apparent Kd; compound concentrations:100 nM and 1000 nM (sheet 'Samples'); n = 1
PRKACB = settings: read-out: apparent Kd; compound concentrations:100 nM and 1000 nM (sheet 'Samples'); n = 1
PRKG1 = settings: read-out: apparent Kd; compound concentrations:100 nM and 1000 nM (sheet 'Samples'); n = 1
PRKX = settings: read-out: apparent Kd; compound concentrations:100 nM and 1000 nM (sheet 'Samples'); n = 1
ROCK1 = settings: read-out: apparent Kd; compound concentrations:100 nM and 1000 nM (sheet 'Samples'); n = 1
ROCK2 = settings: read-out: apparent Kd; compound concentrations:100 nM and 1000 nM (sheet 'Samples'); n = 1
RPS6KB1 = settings: read-out: apparent Kd; compound concentrations:100 nM and 1000 nM (sheet 'Samples'); n = 1
CAMK2B = settings: read-out: apparent Kd, compound concentrations: 100 nM and 1000 nM (sheet 'Samples'), n = 1
AXL = settings: read-out: apparent Kd; compound concentrations: 100 nM and 1000 nM (sheet 'Samples'), CATDS: 0.14940898802630401; n = 1
CLK1 = settings: read-out: apparent Kd, compound concentrations: 100 nM and 1000 nM (sheet 'Samples'), n = 1
CLK2 = settings: read-out: apparent Kd; compound concentrations: 100 nM and 1000 nM (sheet 'Samples'), CATDS: 0.32192475407013899; n = 1
CLK4 = settings: read-out: apparent Kd, compound concentrations: 100 nM and 1000 nM (sheet 'Samples'), n = 1
NTRK1 = settings: read-out: apparent Kd; compound concentrations: 100 nM and 1000 nM (sheet 'Samples'), CATDS: 0.180805132487488; n = 1
BMPR2 = settings: read-out: apparent Kd; compound concentrations: 100 nM and 1000 nM (sheet 'Samples'), CATDS: 6.92108143191002E-2; n = 1
CDC7 = settings: read-out: apparent Kd; compound concentrations: 100 nM and 1000 nM (sheet 'Samples'), CATDS: 7.2811960251287902E-2; n = 1
CSNK2A1;CSNK2A3 = settings: read-out: apparent Kd; compound concentrations: 100 nM and 1000 nM (sheet 'Samples'), CATDS: 8.9230390485803696E-2; n = 1
CSNK2A2 = settings: read-out: apparent Kd; compound concentrations: 100 nM and 1000 nM (sheet 'Samples'), CATDS: 7.4198005881570203E-2; n = 1
GAK = settings: read-out: apparent Kd; compound concentrations: 100 nM and 1000 nM (sheet 'Samples'), CATDS: 0.232195819387676; n = 1
JAK1 = settings: read-out: apparent Kd; compound concentrations: 100 nM and 1000 nM (sheet 'Samples'), CATDS: 8.5496102279709801E-2; n = 1
PI4KB = settings: read-out: apparent Kd; compound concentrations: 100 nM and 1000 nM (sheet 'Samples'), CATDS: 0.18235028668709399; n = 1
PIK3C2B = settings: read-out: apparent Kd; compound concentrations: 100 nM and 1000 nM (sheet 'Samples'), CATDS: 7.7184460843741698E-2; n = 1
RIOK2 = settings: read-out: apparent Kd; compound concentrations: 100 nM and 1000 nM (sheet 'Samples'), CATDS: 5.9872886906535798E-2; n = 1
TNIK = settings: read-out: apparent Kd; compound concentrations: 100 nM and 1000 nM (sheet 'Samples'), CATDS: 7.3078421719639103E-2; n = 1
BUB1 = settings: read-out: apparent Kd; compound concentrations:100 nM and 1000 nM (sheet 'Samples'); n = 1
MAPK14 = settings: read-out: apparent Kd, n = 1
FN3KRP = settings: read-out: apparent Kd; compound concentrations: 100 nM and 1000 nM (sheet 'Samples'), CATDS: 0.322807069227038; n = 1
NQO2 = settings: read-out: apparent Kd; compound concentrations: 100 nM and 1000 nM (sheet 'Samples'), CATDS: 0.51408272608471794; n = 1
CAMK2D = settings: read-out: apparent Kd, compound concentrations: 100 nM and 1000 nM (sheet 'Samples'), n = 1
CAMK2G = settings: read-out: apparent Kd; compound concentrations: 100 nM and 1000 nM (sheet 'Samples'), CATDS: 0.16282933819825701; n = 1
MAPK1 = settings: read-out: apparent Kd, compound concentrations: 100 nM and 1000 nM (sheet 'Samples'), n = 1
MTHFD1 = settings: read-out: apparent Kd; compound concentrations: 100 nM and 1000 nM (sheet 'Samples'), CATDS: 0.112540621038884; n = 1
STK16 = settings: read-out: apparent Kd; compound concentrations: 100 nM and 1000 nM (sheet 'Samples'), CATDS: 0.103320343146107; n = 1
CDK10 = settings: read-out: apparent Kd; compound concentrations: 100 nM and 1000 nM (sheet 'Samples'), CATDS: 0.15001944527595701; n = 1
FN3K = settings: read-out: apparent Kd; compound concentrations: 100 nM and 1000 nM (sheet 'Samples'), CATDS: 0.12433120780871; n = 1
ICK = settings: read-out: apparent Kd; compound concentrations: 100 nM and 1000 nM (sheet 'Samples'), CATDS: 0.14025095323079101; n = 1

Nc1ncnc2scc(-c3ccc(NC(=O)Cc4cc(F)ccc4F)cc3)c12.O=C(O)C(F)(F)F [SB-731254-M]
potency estimated from few doses (AURKB; CATDS: 0.15442610034884699): 399 nM | potency estimated from few doses (EGFR; CATDS: 9.4589689461148804E-2): 1180 nM | potency estimated from few doses (EIF2AK1): 457 nM | potency estimated from few doses (FLT3): 85.2 nM | potency estimated from few doses (LIMK1): 1910 nM | potency estimated from few doses (LIMK2): 817 nM | potency estimated from few doses (NNT): 1530 nM | potency estimated from few doses (PDGFRB): 1260 nM | potency estimated from few doses (TESK2): 1210 nM

C[C@@H](Oc1cc(-n2cnc3ccc(OCC4CCN(C)CC4)cc32)sc1C(N)=O)c1ccccc1C(F)(F)F [GSK326090A]
potency estimated from few doses (BMP2K): 1900 nM | potency estimated from few doses (MAP3K1): 1240 nM | potency estimated from few doses (MAP4K5): 203 nM | potency estimated from few doses (NUAK2): 411 nM | potency estimated from few doses (PLK1): 67.7 nM | potency estimated from few doses (STK10): 1720 nM

COc1ccc(Nc2nccc(N3CCC(NC(=O)c4cccc(C#N)c4)C3)n2)cc1 (stereo not shown) [GSK1379730A]
potency estimated from few doses (AURKB; CATDS: 0.359402067500939): 1450 nM | potency estimated from few doses (PIK3CD): 177 nM

Cl.Cl.NC[C@H](CC1CCCCC1)NC(=O)c1cc(Br)c(-c2ccnc3[nH]ccc23)s1.NC[C@H](CC1CCCCC1)NC(=O)c1cc(Br)c(-c2ccnc3[nH]ccc23)s1 [GSK1581427A]
potency estimated from few doses (BMP2K): 106 nM | potency estimated from few doses (CDC42BPA): 119 nM | potency estimated from few doses (CDC42BPB): 45.2 nM | potency estimated from few doses (CDC42BPG): 13.7 nM | potency estimated from few doses (PKN1): 1690 nM | potency estimated from few doses (PKN2): 2310 nM | potency estimated from few doses (PRKACA): 20.9 nM | potency estimated from few doses (PRKACB): 40.2 nM | potency estimated from few doses (PRKG1): 10.8 nM | potency estimated from few doses (PRKX): 513 nM | potency estimated from few doses (ROCK1): 53.6 nM | potency estimated from few doses (ROCK2): 51.1 nM | potency estimated from few doses (RPS6KB1): 481 nM

Cc1ccc2c(-c3ccnc(Nc4ccc5c(c4)OCCO5)n3)c(-c3ccc(C(F)(F)F)cc3)nn2n1 [GW832467X]
potency estimated from few doses (CAMK2B; CATDS: 1): 475 nM

CC(C)S(=O)(=O)N1CCN(Cc2ccc3c(c2)nc(NC(=O)c2ccsc2)n3C[C@H](O)c2ccccc2)CC1 [GW635815X]
potency estimated from few doses (AXL): 1630 nM | potency estimated from few doses (CLK1; CATDS: 0.22469270721715301): 606 nM | potency estimated from few doses (CLK2): 328 nM | potency estimated from few doses (CLK4; CATDS: 0.19159631348183601): 843 nM | potency estimated from few doses (NTRK1): 964 nM

COC(=O)c1ccc2c(c1)C(=Cc1cc(Br)c(O)c(Br)c1)C(=O)N2 [GW405841X]
potency estimated from few doses (BMPR2): 1220 nM | potency estimated from few doses (CDC7): 1070 nM | potency estimated from few doses (CLK1; CATDS: 6.6251473023667004E-2): 1380 nM | potency estimated from few doses (CLK4; CATDS: 8.9206642022587504E-2): 668 nM | potency estimated from few doses (CSNK2A1;CSNK2A3): 667 nM | potency estimated from few doses (CSNK2A2): 1020 nM | potency estimated from few doses (GAK): 138 nM | potency estimated from few doses (JAK1): 731 nM | potency estimated from few doses (PI4KB): 194 nM | potency estimated from few doses (PIK3C2B): 924 nM | potency estimated from few doses (RIOK2): 1910 nM | potency estimated from few doses (TNIK): 1060 nM

Cl.Oc1cccc(-c2nc(-c3ccccc3)[nH]c2-c2ccncc2)c1 [SB-610251-B]
potency estimated from few doses (BUB1): 2530 nM | potency estimated from few doses (MAPK14; compound concentrations:100 nM and 1000 nM (sheet 'Samples')): 1570 nM

CS(=O)(=O)CCNCc1cc(-c2cc3c(Nc4ccc(OCc5cccc(F)c5)c(Cl)c4)ncnc3s2)cs1 [GSK300014A]
potency estimated from few doses (CAMK2B; CATDS: 0.17838032280045099): 575 nM | potency estimated from few doses (EGFR; CATDS: 0.186882259763333): 481 nM | potency estimated from few doses (FN3KRP): 112 nM | potency estimated from few doses (NQO2): 48.6 nM

N#Cc1cccc(C(=O)NC2CCN(c3ccnc(Nc4ccc(F)cc4)n3)C2)c1 (stereo not shown) [GSK1379708A]
potency estimated from few doses (CAMK2B; CATDS: 0.21240793687588): 395 nM | potency estimated from few doses (CAMK2D; CATDS: 0.22355141461127601): 364 nM | potency estimated from few doses (CAMK2G): 631 nM | potency estimated from few doses (MAPK14; compound concentrations: 100 nM and 1000 nM (sheet 'Samples'), CATDS: 0.12639229047772599): 1100 nM | potency estimated from few doses (MAPK1; CATDS: 0.13886491205571): 879 nM | potency estimated from few doses (MTHFD1): 1500 nM | potency estimated from few doses (STK16): 1980 nM

Cn1cc(C2=C(N3CCOCC3)C(=O)NC2=O)c2ccccc21 [RO3303031-000]
potency estimated from few doses (CAMK2B; CATDS: 0.26217327719794398): 327 nM | potency estimated from few doses (CAMK2D; CATDS: 0.25731079955705399): 336 nM | potency estimated from few doses (CDK10): 957 nM | potency estimated from few doses (FN3K): 1620 nM | potency estimated from few doses (ICK): 1140 nM | potency estimated from few doses (MAPK1; CATDS: 0.154787589884953): 887 nM
